Screening data deposited in PubChem BioAssay by National Center for Advancing Translational Sciences (NCATS).
Most compounds without a hit are left out; they make up all but 11% or so of the library.
G9a block: inhibitors of human histone lysine methyltransferase G9a; Q96KQ7; G9a H3K9 monomethylation, AlphaScreen, 2 h; Potency, µM (top dose mostly 102 µM), without a hit: at the top dose activity, negative = inhibition, actives largely listed as inhibitors; hit rate 8.8% among 350,000; AID 504332; note: % is set by controls: 0 for no effect and ±100 for the full control effect; nearly all actives have a fitted effect of over 75% in size
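Quantitative HTS format: methyltransferase activity on a biotin-tagged H3K9 peptide is measured by AlphaScreen, using a rabbit anti-monomethyl-H3K9 antibody with streptavidin donor and anti-IgG acceptor beads. Final levels are 20 nM enzyme, 500 nM peptide, 20 uM SAM; 2 h RT.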
PLK1 PBD block: inhibitors of human PLK1 polo-box domain binding | P53350 | Potency, µM, for inactives: max response, negative = inhibition, hits mostly inhibitors | Plk1 PBD binding of FITC phosphopeptide, fluorescence polarization | hit rate 2.8% among 360,000; note: series mostly up to about 57 µM; % is set by controls: 0 for no effect and ±100 for the full control effect; nearly all actives have a fitted effect of over 65% in size
HP1b chromo inh: HP1-beta chromodomain-methylated histone interaction inhibition; P83916; AlphaScreen HP1-beta / biotin-H3K9me3 peptide binding; Potency, µM (titrated, usually from 114 µM), inactives show top-dose activity change, negative = inhibition, most hits filed as inhibitors; hit rate 0.56% among 390,000; AID 540317; note: nearly all actives have a fitted effect of over 70% in size
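AlphaScreen: HP1-beta (50 nM) preformed 30 min with biotin-H3(1-18)K9me3 peptide (50 nM) in PBS pH 7.4, 0.01% Tween-20. Compound added for 30 min at RT, then streptavidin donor/nickel chelate acceptor beads (10 ug/mL) for 30 min.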
JMJD2A Tudor inh: blocks the human JMJD2A Tudor domain. O75164. AlphaScreen JMJD2A-Tudor / H3K4me3 peptide binding. Potency, µM (top dose mostly 114 µM), for the others: at the top dose activity change, negative = inhibition, most hits filed as inhibitors. hit rate 4.4% among 390,000. AID 504339; note: % is set by controls: 0 for no effect and ±100 for the full control effect; nearly all actives have a fitted effect of over 50% in size
Target sequence (O75164 whole entry, looked up, the tested form may be a part): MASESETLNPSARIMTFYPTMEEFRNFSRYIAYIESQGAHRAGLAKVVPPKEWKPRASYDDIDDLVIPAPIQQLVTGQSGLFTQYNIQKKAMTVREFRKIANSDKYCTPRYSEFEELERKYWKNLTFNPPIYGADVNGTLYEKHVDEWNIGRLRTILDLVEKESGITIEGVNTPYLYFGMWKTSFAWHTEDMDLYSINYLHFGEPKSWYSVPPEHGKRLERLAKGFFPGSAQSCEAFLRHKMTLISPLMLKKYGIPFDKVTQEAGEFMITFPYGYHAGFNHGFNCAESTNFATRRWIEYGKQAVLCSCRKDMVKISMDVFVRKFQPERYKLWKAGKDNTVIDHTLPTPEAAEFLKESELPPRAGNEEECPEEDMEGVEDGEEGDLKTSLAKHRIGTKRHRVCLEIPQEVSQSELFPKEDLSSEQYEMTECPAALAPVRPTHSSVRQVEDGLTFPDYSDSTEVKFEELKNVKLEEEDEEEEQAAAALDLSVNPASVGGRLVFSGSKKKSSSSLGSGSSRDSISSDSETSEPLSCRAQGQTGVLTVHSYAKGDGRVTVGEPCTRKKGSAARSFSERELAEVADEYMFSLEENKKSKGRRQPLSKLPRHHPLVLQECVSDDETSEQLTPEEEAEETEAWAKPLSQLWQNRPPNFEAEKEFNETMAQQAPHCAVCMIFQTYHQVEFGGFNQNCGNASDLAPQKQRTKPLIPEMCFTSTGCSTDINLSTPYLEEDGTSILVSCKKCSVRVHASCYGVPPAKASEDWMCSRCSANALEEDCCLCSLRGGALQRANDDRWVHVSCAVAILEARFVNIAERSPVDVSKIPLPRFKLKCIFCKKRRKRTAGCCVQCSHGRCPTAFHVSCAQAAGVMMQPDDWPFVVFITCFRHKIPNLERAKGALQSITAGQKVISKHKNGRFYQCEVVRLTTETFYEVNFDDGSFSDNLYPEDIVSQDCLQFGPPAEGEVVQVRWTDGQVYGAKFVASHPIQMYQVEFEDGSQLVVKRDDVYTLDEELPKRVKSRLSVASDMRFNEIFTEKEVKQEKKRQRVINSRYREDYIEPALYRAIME
BAZ2B block: blocks human BAZ2B; Q9UIF8; AlphaScreen BAZ2B-H3K14Ac peptide displacement; Potency, µM (doses to about 114 µM), without a hit: top-dose activity change, negative = inhibition, usual class: inhibitors; hit rate 4.4% among 360,000; AID 504333; note: % is set by controls: 0 for no effect and ±100 for the full control effect; nearly all actives have a fitted effect of over 60% in size
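AlphaScreen displacement: compounds (up to 110uM) incubated 30 min at room temperature with a preformed 50 nM BAZ2B/50 nM biotinylated H3K14Ac peptide complex in PBS pH 7.4 with Tween-20. Donor and acceptor beads at 10 ug/mL final added, 20 min light-protected before reading.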
VDR inhibitor: vitamin D3 receptor (human) inhibition | AID 504847 | Potency, µM, for the others: max response, negative = inhibition, actives largely listed as inhibitors | VDR-SRC2-3 peptide fluorescence polarization, 2 h | hit rate 0.93% among 400,000 | P11473; note: % is set by controls: 0 for no effect and ±100 for the full control effect
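VDR–SRC2-3 interaction, FP format. Cmpds 23 nl via pintool, brief spin, 2 h ambient incubation.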
* hit, by the source's call; [ ] = remark or other dose. Calls come from the whole dose curve; as a rule, active = well fitted curve in the direction sought with a large enough effect; inconclusive = small, poorly fitted or top-dose-only effect, or another doubt; inactive = no such curve, though single readings can be large; an effect the other way counts as inactive or inconclusive. Potency is the fitted concentration of half-maximal effect.

What do the screens show for `Cc1ncc(S(=O)(=O)c2ccc(Cl)cc2)c(N)n1`?
PLK1 PBD block: -16.2%; HP1b chromo inh: 18.0%; JMJD2A Tudor inh: -3.2%; VDR inhibitor: inconclusive

Results for CCOc1ccc(CNC(=O)c2cc3ccccn3n2)cc1OC ?
G9a block: -22.5%[59 µM]; HP1b chromo inh: 9.9%; JMJD2A Tudor inh: -13.3%; BAZ2B block: -9.7%; VDR inhibitor: 14.4%

What do the screens show for `CC(C)(C)OC(=O)NC(Cc1ccccc1)C(O)c1ccco1` (stereo unspecified)?
HP1b chromo inh: 34.5%; JMJD2A Tudor inh: -15.9%; VDR inhibitor: -15.4%

How did Cc1ccnc(NC(=O)c2ccc(N3C(=O)CCC3=O)cc2)c1 do in these assays?
G9a block: inconclusive; PLK1 PBD block: -9.0%; HP1b chromo inh: 9.1%; JMJD2A Tudor inh: 13.0%[11.4 µM]; BAZ2B block: 12.4%; VDR inhibitor: -6.0%

Results for O=C(CSc1nnc2ccc(-c3ccncc3)nn12)Nc1ccc(F)cc1 ?
G9a block: 6.31µM*; PLK1 PBD block: -7.4%; HP1b chromo inh: 4.3%; JMJD2A Tudor inh: -4.1%; BAZ2B block: -26.0%; VDR inhibitor: -17.7%

What do the screens show for `COc1cc(CN(C)CC2CCCN(CCc3cccc(C(F)(F)F)c3)C2)ccc1O` (stereo unspecified)?
G9a block: 44.7µM*; PLK1 PBD block: 0.8%; HP1b chromo inh: 18.2%; JMJD2A Tudor inh: -25.2%; BAZ2B block: -32.4%; VDR inhibitor: -1.3%

What do the screens show for `COc1ccc(C2C(C(C)=O)=C(O)C(=O)N2CCN(C)C)cc1OC` (stereo unspecified)?
G9a block: 50.1µM*; BAZ2B block: -11.1%

How did Cc1ccccc1NC(=O)CSc1nnc(-c2ccoc2C)n1CCc1ccccc1 do in these assays?
G9a block: 79.4µM*; PLK1 PBD block: -2.8%; HP1b chromo inh: 19.2%; JMJD2A Tudor inh: -18.6%; BAZ2B block: inconclusive; VDR inhibitor: 1.2%

What do the screens show for `COCCN(C(=O)C1CCN(C(=O)c2ccccc2C)CC1)c1c(N)n(CC(C)C)c(=O)[nH]c1=O`?
G9a block: 1.58µM*; PLK1 PBD block: inconclusive; HP1b chromo inh: -11.9%; JMJD2A Tudor inh: 89.1µM*; BAZ2B block: inconclusive; VDR inhibitor: -8.8%

How did COC(=O)Cn1cc(C#N)c2ccccc21 do in these assays?
G9a block: 10µM*; PLK1 PBD block: -7.0%; HP1b chromo inh: 16.8%; JMJD2A Tudor inh: -8.3%; BAZ2B block: 0.4%; VDR inhibitor: -8.8%

How did COc1ccc(-c2nc3ccc(NC(=O)COC(C)=O)cc3c(=O)n2Cc2ccccc2)cc1COc1ccc(NC(C)=O)cc1 do in these assays?
HP1b chromo inh: -3.1%; JMJD2A Tudor inh: 79.4µM*; VDR inhibitor: -21.0%

What do the screens show for `Cc1cc(OCC[N+]2(C)CCCCC2)nc2ccccc12`?
G9a block: inconclusive; PLK1 PBD block: -25.2%; HP1b chromo inh: -19.1%; JMJD2A Tudor inh: 39.8µM*; BAZ2B block: -10.6%; VDR inhibitor: 1.5%

What do the screens show for `O=C(Nc1ccccc1N1CCOCC1)c1cccc2ccccc12`?
PLK1 PBD block: -4.2%

What do the screens show for `O=C(CC(c1ccco1)S(=O)(=O)c1ccccc1)c1ccc(F)cc1` (stereo unspecified)?
G9a block: 3.55µM*; PLK1 PBD block: -13.3%; HP1b chromo inh: -1.9%; JMJD2A Tudor inh: -30.2%; BAZ2B block: -33.5%; VDR inhibitor: -17.9%

How did CNC(=O)[C@H]1O[C@@H](n2cnc3c(N)ncnc32)[C@H](O)[C@H]1O do in these assays?
G9a block: 3.16µM*

How did CC(OC(=O)c1nccnc1N)C(=O)Nc1ccc(S(=O)(=O)N2CCCC2)cc1 (stereo unspecified) do in these assays?
G9a block: -13.9%; PLK1 PBD block: -7.7%; HP1b chromo inh: 7.0%; JMJD2A Tudor inh: -4.8%; BAZ2B block: 7.4%; VDR inhibitor: 3.9%

How did Cc1cc(C)c(NC(=O)c2sc3nc4c(cc3c2N)C(=O)CC(C)(C)C4)c(C)c1 do in these assays?
G9a block: 44.7µM*; PLK1 PBD block: 0.9%; HP1b chromo inh: 16.4%; JMJD2A Tudor inh: -33.8%; BAZ2B block: inconclusive; VDR inhibitor: -0.1%

What do the screens show for `CCN(CC)c1ccc(NC(=O)CCNC(=O)c2ccco2)cc1`?
G9a block: 7.94µM*; PLK1 PBD block: 0.7%; HP1b chromo inh: -38.7%; JMJD2A Tudor inh: inconclusive; BAZ2B block: inconclusive; VDR inhibitor: 5.9%

Results for COc1ccccc1CNC(=O)C(NC(=O)c1ccccc1)C(C)C (stereo unspecified) ?
G9a block: 7.9%; PLK1 PBD block: 1.7%; HP1b chromo inh: 46.4%; JMJD2A Tudor inh: -16.8%; BAZ2B block: -1.6%; VDR inhibitor: -10.5%

What do the screens show for `CCOC(=O)C1CCN(C(=O)C(CCSC)NC(=O)c2ccccc2OC)CC1` (stereo unspecified)?
G9a block: -1.7%[12.7 µM]; PLK1 PBD block: -7.0%; HP1b chromo inh: 19.1%; JMJD2A Tudor inh: -11.9%; BAZ2B block: -0.5%; VDR inhibitor: -1.1%

Results for COc1ccc(/C(C)=N/NC(=O)CNC(=O)CCc2ccccc2)c(OC)c1 ?
PLK1 PBD block: 2.1%; HP1b chromo inh: 22.5%; JMJD2A Tudor inh: 7.6%; BAZ2B block: -1.6%; VDR inhibitor: 11.2%

What do the screens show for `Cc1c(O)c(=O)ccn1Cc1ccccc1`?
G9a block: 31.6µM*; PLK1 PBD block: 5.3%; HP1b chromo inh: 51.8%; JMJD2A Tudor inh: -8.5%; BAZ2B block: inconclusive; VDR inhibitor: 4.5%

Results for Cc1nnsc1C(=O)NNS(=O)(=O)c1cc(C(F)(F)F)cc(C(F)(F)F)c1 ?
G9a block: 3.6%; PLK1 PBD block: -4.4%; HP1b chromo inh: 38.9%; JMJD2A Tudor inh: 2.1%; BAZ2B block: -24.5%; VDR inhibitor: -24.0%

How did Cc1cc(C)c(NC(=O)Cn2nc3c(cc2=O)CCCC3)c(C)c1 do in these assays?
G9a block: -1.3%[59 µM]; HP1b chromo inh: 29.3%[57 µM]; JMJD2A Tudor inh: -1.0%; BAZ2B block: 0.3%; VDR inhibitor: 4.2%

How did Cc1ccc(C)c(NC(=O)COC(=O)Cc2ccsc2)c1 do in these assays?
G9a block: 0.6%; PLK1 PBD block: -2.9%; HP1b chromo inh: 37.5%; JMJD2A Tudor inh: -4.7%; BAZ2B block: -1.4%; VDR inhibitor: -15.1%

How did CCC(=O)N1CCC1(C)C(=O)NS(=O)(=O)c1cccc(C#N)c1 (stereo unspecified) do in these assays?
PLK1 PBD block: -5.7%

How did Cc1nn(-c2ccccc2)c(C)c1/C=N/N1CCN(c2ccccn2)CC1 do in these assays?
G9a block: inconclusive; PLK1 PBD block: -11.7%; HP1b chromo inh: inconclusive; JMJD2A Tudor inh: inconclusive; BAZ2B block: 44.7µM*; VDR inhibitor: 6.7%
